Measurements from PubChem BioAssay (Tox21).
Inconclusive results are not listed. Active and inactive are the calls of the source. Calls follow the shape of the full dose curve. Non-standard residues stand in square brackets, D forms with d. Residues, ends and D or L forms follow the SMILES beside them. *: point of attachment. Sta = CC(C)C[C@H](N)[C@@H](O)CC(=O)O; Isovaleryl = CC(C)CC(=O)*

target: Vitamin D3 receptor (Homo sapiens) (UniProt P11473); test: qHTS assay to identify small molecule agonists of the vitamin D receptor (VDR) signaling pathway (AID 743222); settings: HEK293T VDR-UAS-bla, beta-lactamase FRET ratio, 16 h; series mostly up to 63.5 µM; activation: at the top concentration
Sequence (P11473 whole entry, looked up): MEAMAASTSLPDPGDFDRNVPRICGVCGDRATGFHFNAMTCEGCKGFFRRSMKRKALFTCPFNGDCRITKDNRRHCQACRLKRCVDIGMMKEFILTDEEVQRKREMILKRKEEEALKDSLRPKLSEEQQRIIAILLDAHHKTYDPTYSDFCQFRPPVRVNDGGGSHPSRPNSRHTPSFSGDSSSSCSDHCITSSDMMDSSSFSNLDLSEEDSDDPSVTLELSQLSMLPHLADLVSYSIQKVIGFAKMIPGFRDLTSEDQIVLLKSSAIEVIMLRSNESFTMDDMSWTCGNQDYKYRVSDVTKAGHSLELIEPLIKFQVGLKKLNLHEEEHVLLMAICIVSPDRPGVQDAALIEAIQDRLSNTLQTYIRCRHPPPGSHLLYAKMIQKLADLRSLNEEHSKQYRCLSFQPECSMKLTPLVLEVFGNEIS
Description: National Center for Advancing Translational Sciences [NCATS]
NIH Chemical Genomics Center [NCGC]
U.S. Environmental Protection Agency [EPA]
National Institutes of Environmental Health Sciences [NIEHS]
National Toxicology Program [NTP]
U.S. Food and Drug Administration [FDA]
The vitamin D receptor (VDR), a member of nuclear hormone receptor superfamily, plays a critical role in calcium homeostasis and bone metabolism. It is also involved in cell differentiation and growth, and thrombogenicity.
Tox21 Assay Protocol Summary:
VDR-bla cells were dispensed at 2,000 cells/6 uL/well into black wall/clear-bottom 1536-well plates using a Multidrop Combi (Thermo Fisher Scientific, Waltham, MA) dispenser. After the assay plates were incubated at a 37C and 5% CO2 for 4 h, 23 nL of compounds dissolved in DMSO, positive controls or DMSO only was transferred to the assay plate by a Pintool station (Kalypsys, San Diego, CA). The plates were incubated at 37C and 5% CO2 for 16 h. After 1 uL of LiveBLAzerTM B/G FRET substrate was added using a Bioraptr Flying Reagent Dispenser (FRD) workstation (Beckman Coulter, Indianapolis, IN, USA), the plates were incubated at room temperature for 2 h, and fluorescence intensity was measured by an Envision plate reader (PerkinElmer, Shelton, CT).
% is scaled to controls: 0 for no effect and ±100 for the full control effect.

SMILES	activation
O=C1CC2(CCCC2)CC(=O)N1CCNCC1COc2ccccc2O1 (stereo not given)	-10% (inactive)
Cc1ccc(NC(N)=O)cc1	5.94% [at 81.1 µM] (inactive)
CC(=O)O[C@@H]1CC2C3CCc4cc(OC(=O)c5ccccc5)ccc4C3CCC2(C)[C@H]1OC(C)=O (stereo not given in full)	0.832% (inactive)
CC(=O)OCC(=O)[C@@]1(O)CC[C@H]2[C@@H]3CCC4=CC(=O)C=C[C@]4(C)[C@H]3[C@@H](O)C[C@@]21C	-4.52% (inactive)
CC(=O)Oc1ccc(C(C)=O)cc1	6.16% [at 81.1 µM] (inactive)
COC(=O)c1c(C)cc(O)c(C)c1O	0.21% (inactive)
CC(C)CC(=O)N[C@H](C(=O)N[C@H](C(=O)N[C@@H](CC(C)C)[C@@H](O)CC(=O)N[C@@H](C)C(=O)N[C@@H](CC(C)C)[C@@H](O)CC(=O)O)C(C)C)C(C)C (Isovaleryl-VV[Sta]A[Sta]-OH)	12.8% (inactive)
CC(C)(C)OC=O	5.57% [at 81.1 µM] (inactive)
CC(C)OCCO	7.76% (inactive)
O=C(O)/C=C(\CC(=O)O)C(=O)O	-1.04% (inactive)
CCCC(=O)C(CC)Sc1ccoc1C (stereo not given)	-0.101% (inactive)
Nc1nc(Cl)cc(Cl)n1	-13.6% (inactive)
C[n+]1ccccc1/C=N/O	7.7% (inactive)
CC(O)CCCCn1c(=O)c2c(ncn2C)n(C)c1=O (stereo not given)	7.15% (inactive)
CC(=O)c1ccc2ccc3ccccc3c2c1	-0.378% (inactive)
COc1cc(OC)cc(OC)c1	4.04% (inactive)
NNC(=O)OCc1ccccc1	-10.7% (inactive)
CCCCC(CC)CCC(CC(C)C)OS(=O)(=O)O (stereo not given)	4.27% (inactive)
CC(C)(C)C(=O)NCCCC(=O)O	0.719% (inactive)
CCCCS	8.36% [at 81.1 µM] (inactive)

SMILES	activation
CC(C)(O)c1ccc(C(C)(C)O)cc1	6.88% (inactive)
C=CC(C)(CCC=C(C)C)OC(=O)C(C)C (stereo not given)	0.871% (inactive)
O=S(=O)(O)CC(O)CCl (stereo not given)	0.413% (inactive)
O=c1c(O)c(O)c1=O	4.41% (inactive)
CCC(C)SSC(C)CC (stereo not given)	0.826% (inactive)
COc1cc(S(N)(=O)=O)cc(C(=O)O)c1OC	0.809% (inactive)
COC(=O)c1ccc(C(=O)O)cc1	4.12% (inactive)
CCCCCCCCCCCCCCCC(=O)OC	-8.27% [at 29.5 µM] (inactive)
C[C@@H](CN1CC(=O)NC(=O)C1)N1CC(=O)NC(=O)C1	5.7% (inactive)
CCCCCCCOC(C)=O	-3.1% (inactive)
CCN(CC)CC	0.546% [at 81.1 µM] (inactive)
Clc1cc(Cl)c(Cl)c(Cl)c1Cl	5.4% (inactive)
C=CCn1cc[n+](C)c1	-4.71% [at 81.1 µM] (inactive)
N#Cc1cc(NC(=O)C(=O)O)c(Cl)c(NC(=O)C(=O)O)c1	-1.76% (inactive)
CCC(C)(C)C	-1.29% [at 81.1 µM] (inactive)
Cc1ccc(O)c([N+](=O)[O-])c1	5.99% [at 81.1 µM] (inactive)
CCCCCCCCCCCCCCBr	0.948% [at 81.1 µM] (inactive)
CC1(C)C(=O)C(C)(C)C1=O	0.621% (inactive)
CCCCN(CCCC)CCCCCCN(CCCC)CCCC	-0.459% (inactive)
N#CC1(N)CCCCC1	3.72% [at 81.1 µM] (inactive)
